According to article PMC7819943, “Rice protein-binding microarrays: a tool to detect cis-acting elements near promoter regions in rice”:
The full ranking holds about 68,000 sequences; the median of “fluorescence intensity (a.u.)” is about 9,100, and the highest 2% start at about 16,000. The list comes from a sample in which the highest values are over-represented; it also holds similar and randomly drawn sequences.

Target: OsWRKY34 (Oryza sativa, UniProt Q0JBA9 1-250)
Assay: protein-binding microarray (RPBM); PBS, 2% BSA, 51.3 ng/ul salmon testes DNA, 50 uM zinc acetate, 200 nM TF, 25 C, 1 h; high values mean tight binding
Conditions: protein: recombinant; tags: N-terminal polyhistidine and DsRed monomer fusion (pET32a); label: CyDye5-dUTP incorporated in the synthesized complementary strand; 3' TTTTT single-stranded linker to array surface; dsDNA, one strand shown
How it was run: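 Binding signal is reported as fluorescence intensity per feature (arbitrary units) from an Axon 4000B scanner. Incubation used 200 nM of each Ni–NTA-purified, N-terminally polyhistidine- and DsRed-fused transcription factor from E. coli BL21-CodonPlus on a double-stranded custom Agilent array for 1 h at 25 °C, with 50 µM zinc acetate in the buffer, followed by washing.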

Chain of OsWRKY34 (Q0JBA9 entry or part of it): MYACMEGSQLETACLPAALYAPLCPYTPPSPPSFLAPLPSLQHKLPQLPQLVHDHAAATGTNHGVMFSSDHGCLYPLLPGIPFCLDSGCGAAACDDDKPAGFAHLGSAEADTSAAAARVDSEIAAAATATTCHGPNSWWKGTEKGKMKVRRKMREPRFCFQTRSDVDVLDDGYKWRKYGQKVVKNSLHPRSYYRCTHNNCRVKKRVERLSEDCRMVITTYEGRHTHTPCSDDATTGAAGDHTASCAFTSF

Row | Sequence | binding signal
1 | TTTTTTCTTTTTTTTTTTGTTTTTTCTCGCCTTTTTTTCCCGGAGTCACCTAGTGCAG | 11900 fluorescence intensity (a.u.)
2 | TCTGAAGATGAGAGAGAGCTCACAGTTTATGGTTTTTGTACGGAGTCACCTAGTGCAG | 8830 fluorescence intensity (a.u.)
3 | AGTCTGGCTTGCACATCTGCTGTTTACAACACATCAAATTCGGAGTCACCTAGTGCAG | 9810 fluorescence intensity (a.u.)
4 | CTGATTCATTATACTAGGAGGGGTGGGAGGGAGGGAGTACCGGAGTCACCTAGTGCAG | 18800 fluorescence intensity (a.u.)
5 | GGTTGGCTTCTTCTCGGTTTGTTCGTTCCTTGTGGTCGAGCGGAGTCACCTAGTGCAG | 8240 fluorescence intensity (a.u.)
6 | TCATCTCCATCTTTTTATTTACACGCACACTTCTCAAACTCGGAGTCACCTAGTGCAG | 11100 fluorescence intensity (a.u.)
7 | TCCGTTTTGCCGTTGGGCTAGCTTAGCTTGTTTTTTTTTTCGGAGTCACCTAGTGCAG | 12000 fluorescence intensity (a.u.)
8 | AGGGTAAGAGGAGGAGGAGGAGGGGTAGGCGAGGGAGATGCGGAGTCACCTAGTGCAG | 8490 fluorescence intensity (a.u.)
9 | CGCTTTCCTCTCCGGCAACGACCTCGCAGCTGTGGCCACCCGGAGTCACCTAGTGCAG | 18600 fluorescence intensity (a.u.)
10 | CTTCTCCTCTAGTCTGTGGTTGGCTGGCGATGGTGGCTTGCGGAGTCACCTAGTGCAG | 8820 fluorescence intensity (a.u.)
11 | TGGCGAGGAGGTGGTGGTGGTTGTGGTGGGTGCGGCCATGCGGAGTCACCTAGTGCAG | 12100 fluorescence intensity (a.u.)
12 | CGGTTTTGACGGACGTGGTGCCCACGTGGCTAGTTTGACTCGGAGTCACCTAGTGCAG | 8980 fluorescence intensity (a.u.)
13 | GAGTTGGGTTGGAGTGGTTTGGATCGCTGCTTCACTAGGGCGGAGTCACCTAGTGCAG | 27400 fluorescence intensity (a.u.)
14 | ACCGTCTCATCTTCTTCTTCCTCCTCCTCTGATCTTCTCCCGGAGTCACCTAGTGCAG | 8220 fluorescence intensity (a.u.)
15 | CACTTTTTCATGGATTTTTACTTATTTAATGATTTTTTATCGGAGTCACCTAGTGCAG | 8240 fluorescence intensity (a.u.)
16 | TATTTTCCTACCATTTGATTTATTGTTAAATATACTTTTTCGGAGTCACCTAGTGCAG | 10200 fluorescence intensity (a.u.)
17 | TGTTTGACTTTTTTCTTGGTTAAAATTCTTTAAATTTGATCGGAGTCACCTAGTGCAG | 18900 fluorescence intensity (a.u.)
18 | CAAATTACTTCCTTTTCAAAATCTAGGATACCGTTGACTTCGGAGTCACCTAGTGCAG | 9460 fluorescence intensity (a.u.)
19 | GGTTGTCGTCGTCGTCGTGGCCTACGCCTTCGCTGCTGCTCGGAGTCACCTAGTGCAG | 10600 fluorescence intensity (a.u.)
20 | AAGAGTACGGGTGGGGATGCTTTGGAGTTCACTCCAACTCCGGAGTCACCTAGTGCAG | 10300 fluorescence intensity (a.u.)
21 | CCTCTCCTAGGTTAAGTTTTTTTGGGGCGAAGGGAGTATTCGGAGTCACCTAGTGCAG | 8120 fluorescence intensity (a.u.)
22 | AAACGTCAAAAGACTCAAAACCCAAAACCCGCGTGCTGACCGGAGTCACCTAGTGCAG | 8030 fluorescence intensity (a.u.)
23 | TCTTGACCAACGTTTAACCATTCGTTTTATTTAAAATTTTCGGAGTCACCTAGTGCAG | 9450 fluorescence intensity (a.u.)

Row | Sequence | binding signal
24 | GGGTCAGAGGGTAGGTTATTGTTGGGTAGGTGTGGAATTGCGGAGTCACCTAGTGCAG | 9800 fluorescence intensity (a.u.)
25 | TGTGCAGTTTTGCTGTTTATGACTAGTTTACCTGTTGTCTCGGAGTCACCTAGTGCAG | 10800 fluorescence intensity (a.u.)
26 | GGCAATCCGGTGCTCCTTGTCTGAACTCTCTCAATCTCAACGGAGTCACCTAGTGCAG | 8040 fluorescence intensity (a.u.)
27 | CTTGCTCGTTGTAACTGTTTAATCTATTATGTTTTTTTTTCGGAGTCACCTAGTGCAG | 11000 fluorescence intensity (a.u.)
28 | GGTTGAGGCTGTTTTCCGATCGTTCCGACCGTTTTCATCCCGGAGTCACCTAGTGCAG | 8700 fluorescence intensity (a.u.)
29 | GGTGGTGGTGTGAGAGCAGTAGACAGGTTTTTCTTGGGGACGGAGTCACCTAGTGCAG | 8280 fluorescence intensity (a.u.)
30 | CGCTTGATCTGGGGTGGGGTCGCGAGTGGTGGAGGAGGTGCGGAGTCACCTAGTGCAG | 16600 fluorescence intensity (a.u.)
31 | ATCCATCCATCTATTCGCTTCCCTTTCCTTGCACCTCTGCCGGAGTCACCTAGTGCAG | 9050 fluorescence intensity (a.u.)
32 | GTATTTTAATGTATGACATTGTTGACTTTTTGATTAACGTCGGAGTCACCTAGTGCAG | 13000 fluorescence intensity (a.u.)
33 | CTGGCGAGCAGAGCAGGGGAGGGGAGGGGAGGGGATCCTGCGGAGTCACCTAGTGCAG | 15800 fluorescence intensity (a.u.)
34 | CTTGTCTCTCTTTCTCTTTCTCTCTCTCTCACCTGTTATTCGGAGTCACCTAGTGCAG | 9740 fluorescence intensity (a.u.)
35 | AATGGTCAAACATGTGAGAAAAAGTCAACGGCGTTATCTACGGAGTCACCTAGTGCAG | 15500 fluorescence intensity (a.u.)
36 | TCTCTTTCTTTCCTTAACTCTCTTTCTCTACTCTCCACTCCGGAGTCACCTAGTGCAG | 9580 fluorescence intensity (a.u.)
37 | CATCCCAAAATATTTGACGTCGTTGACTTTTTTAAAAGTGCGGAGTCACCTAGTGCAG | 18000 fluorescence intensity (a.u.)
38 | ACTCACTTCAAAATTTTCACATCCTCTCTCATCATTTTTTCGGAGTCACCTAGTGCAG | 11100 fluorescence intensity (a.u.)
39 | AGAACAGTTTTTAATCTGACATGTGCCTGTAGTTTGTTGTCGGAGTCACCTAGTGCAG | 10600 fluorescence intensity (a.u.)
40 | CCGCCGAGTCACTGCTCTCGTTCTTATCCACACTGCCCGACGGAGTCACCTAGTGCAG | 9120 fluorescence intensity (a.u.)
41 | TAGATGAAATGGGTTGGGTTGATTTGGGTTGAAATATGATCGGAGTCACCTAGTGCAG | 21800 fluorescence intensity (a.u.)
42 | GTTGCAGGGTGGGGATTGTTAAATTTATTGTTTGGCTGGACGGAGTCACCTAGTGCAG | 16600 fluorescence intensity (a.u.)
43 | ACGGCCAGGCAAGCAAGCAAACGCCGCGGCTACCAATACCCGGAGTCACCTAGTGCAG | 39600 fluorescence intensity (a.u.)
44 | ATTATATTTTAGGTCGCATTTTGATTCTTTTCATGTAATCCGGAGTCACCTAGTGCAG | 8660 fluorescence intensity (a.u.)
45 | CTTATACATTGGGTTGAGGGTTTTTTTGGTTGAGTTCGGCCGGAGTCACCTAGTGCAG | 9220 fluorescence intensity (a.u.)
